About 2,100 (0.66%) of roughly 320,000 compounds were called active. Another 53% or so got no clear call; they are omitted. Calls come from the whole dose curve; as a rule, active = well fitted inhibition curve with a large enough effect in the signal ratio, with a control signal flat (not every such curve was filed as active); inconclusive = small, poorly fitted or top-dose-only effect, or effect the other way, or a change in a side signal; inactive = flat fitted curve, though single readings scatter; the % refers to the signal ratio. The full list was thinned out, with actives kept by preference.
Assay: qHTS Assay for Lipid Storage Modulators in Drosophila S3 Cells;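 for cell number change: cells counted by Cell Tracker Red CMTPX staining in the red channel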; for lipid storage change, negative = inhibition: % is set by controls: 0 for no effect and ±100 for the full control effect
Conditions: BODIPY lipid droplet fluorescence, 18-24 h, cells fed with added oleic acid; cell number change: measured here: cell count max response; series mostly up to 46.1 µM; lipid storage change, negative = inhibition: at the top concentration
In short: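 Drosophila S3 cells loaded with oleic acid (400 uM, as added) and compounds at several concentrations; lipid droplets imaged by 488-nm laser-scanning cytometry, 500–530 nm intensity and object ratio to cell channel. Percent activity normalized to 20 uM Triacsin C.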
Potency is the fitted concentration of half-maximal effect.

Row | SMILES | lipid storage change, negative = inhibition | cell number change | Potency | outcome
1 | CCOC(=O)N1CCN(C(=O)C2CCN(S(=O)(=O)N3CCC4(CC3)OCCO4)CC2)CC1 | -0.783% (inactive) | – | – | –
2 | COc1ccc(COC(=O)C2CC(=O)N(Cc3ccc(C)cc3)C2)cc1 (stereo not drawn) | – | -16.1% | – | inactive [at 0.369 µM]
3 | CC(=O)OCn1nnc2ccccc2c1=O | 3.6% (inactive) | 12.3% | – | –
4 | Cn1c(SCC(=O)NCc2ccco2)nnc1-c1ccc(S(=O)(=O)N2CCOCC2)cc1 | – | -9.46% | 5.8 µM (active) | –
5 | CCCCC/C=C\C/C=C\C/C=C\C/C=C\CCCC(=O)O | -8.8% (inactive) | -29.6% | – | –
6 | O=c1cc2c(n[nH]1)CCCC2 | – | -2.03% | 0.58 µM (active) | –
7 | CCOC(=O)N1CCN(C(=O)C(C)N(c2ccccc2)S(C)(=O)=O)CC1 (stereo not drawn) | 14.9% (inactive) | 2.57% | – | –
8 | O=S(=O)(CCc1ccccc1)N1CCOCC1 | – | 1.99% | 5.8 µM (active) | –
9 | COc1nc(OC)nc(N2CCC(C(=O)Nc3cccc4ccccc34)CC2)n1 | 14.5% (inactive) | -0.422% | – | –
10 | CCN(CC)S(=O)(=O)c1ccc(NN=C2CCN(C(C)C)CC2)c([N+](=O)[O-])c1 | -5.99% (inactive) | 1.2% | – | –
11 | CCOc1ccc(-c2ccc(/C=C3/C(=N)N4C=CSC4=NC3=O)o2)c([N+](=O)[O-])c1 | -13.3% (inactive) | 4.83% | – | –
12 | CCC(C)n1[nH]c(=O)cc1N (stereo not drawn) | -1.97% (inactive) | 5.9% | – | –
13 | O=C(NCc1ccccc1)C1CCCN1C(=O)Nc1ccccc1[N+](=O)[O-] (stereo not drawn) | – | 14.7% | 0.731 µM (active) | –
14 | COc1cccc(CNC(=O)C2CCN(S(=O)(=O)N3CCC4(CC3)OCCO4)CC2)c1 | 22.2% (inactive) | 8.33% | – | –
15 | Fc1ccc(-n2ncc3c(SCc4cccnc4)ncnc32)cc1 | – | -12.6% | 23.1 µM (active) | –
16 | O=C(CN1C(=O)S/C(=C\c2ccccc2F)C1=O)NC1CCS(=O)(=O)C1 (stereo not drawn) | -4.85% (inactive) | -4.18% | – | –
17 | O=C(O)c1ccccc1C(=O)NNc1ccc(Cl)cc1 | – | 6.32% | – | inactive
18 | CCC(C)Nc1nc2c(C)cccn2c(=O)c1C=Nc1ccc(OC)cc1 (stereo not drawn) | – | – | – | inactive
19 | Cc1ccccc1NC(=O)c1ccc2ccccc2c1 | 5.74% (inactive) | 14.2% | – | –
20 | COC(=O)c1c(NC(=O)c2ccoc2C)sc(C)c1C | – | 20.9% | – | inactive
21 | O=C(O)C(C(O)c1ccc([N+](=O)[O-])cc1)[n+]1ccccc1 (stereo not drawn) | 10.3% (inactive) | 27.3% | – | –
22 | CCn1c(COc2ccccc2C(N)=O)nc2ccccc21 | -2.01% (inactive) | -13.5% | – | –
23 | O=C(NNC(=O)c1cccc(S(=O)(=O)N2CCN(c3ccccc3)CC2)c1)c1ccc(Cl)cc1 | 2.76% (inactive) | -1.16% | – | –
24 | CC1Cc2cc(/C(O)=C3/C(=O)C(=O)N(CC4CCCO4)C3c3ccco3)ccc2O1 (stereo not drawn) | 8.54% (inactive) | 9.06% | – | –
25 | CSc1nsc(SCC(=O)Nc2ccc(Cl)c(C(=O)O)c2)n1 | – | 6.94% | 1.46 µM (active) | –

Row | SMILES | lipid storage change, negative = inhibition | cell number change | Potency | outcome
26 | COc1cc(S(=O)(=O)NCc2ccccc2)ccc1Br | -0.0691% (inactive) | 5.28% | – | –
27 | CCC1CCCCN1CCCNC(=O)C1CCCN(c2nn3c(=O)cc(C)nc3s2)C1 (stereo not drawn) | – | – | – | inactive
28 | Cc1nc2ccccc2n1CSc1ccccc1 | 5.97% (inactive) | 7.45% | – | –
29 | CCN1CCN(C(CNS(=O)(=O)c2ccc(Br)cc2)c2cccnc2)CC1 (stereo not drawn) | 7.69% (inactive) | -9.83% | – | –
30 | CCOC(=O)c1c(-n2cccc2)sc2c1CCCC2=O | -18.3% (inactive) | -2.93% | – | –
31 | COc1cccc(C2/C(=C(/O)c3ccc(F)cc3)C(=O)C(=O)N2CCN(C)C)c1 (stereo not drawn) | 0.584% (inactive) | 5.93% | – | –
32 | CSc1cccc(CNC(=O)CC2C(=O)NCCN2CC(C)(C)C)c1 (stereo not drawn) | – | 22% | – | inactive
33 | CC(=O)Nc1ccc(Nc2c([N+](=O)[O-])c(=O)n(-c3ccccc3)c3ccccc23)cc1 | 2.41% (inactive) | 12.5% | – | –
34 | COc1cc(NC(=S)NCc2ccco2)cc(OC)c1OC | 7.9% (inactive) | -1.1% | – | –
35 | Cc1ccccc1C(=O)Nc1ccc2nc3n(c(=O)c2c1)CCCC3 | -12.1% (inactive) | 22.5% | – | –
36 | CCOC(=O)N1CCN(C(=O)CSc2ccc(Cl)cc2)CC1 | – | 4.78% | 2.59 µM (active) | –
37 | NC(=O)CNC(=O)c1cccc(Cl)c1 | -15.1% (inactive) | 1.9% | – | –
38 | CCOC(=O)COc1ccc(S(=O)(=O)NCc2ccncc2)cc1 | -23.8% (inactive) | – | – | –
39 | O=C(OCCCN=C1NS(=O)(=O)c2ccccc21)C1CC(=O)N(c2ccc(Cl)cc2)C1 (stereo not drawn) | -7.49% (inactive) | -12.2% | – | –
40 | O=C(c1ccccc1)N1CCN(CC(O)COC2CCCCC2)CC1 (stereo not drawn) | – | 4.36% | – | inactive
41 | CN1C(=O)C(=C2CCCCCC2)SC1=S | 8.65% (inactive) | -2.61% | – | –
42 | CCOC(=O)N1CCN(C(=O)c2ccc(Cn3c(=S)[nH]c4cc(OCC)c(OCC)cc4c3=O)cc2)CC1 | 7.39% (inactive) | – | – | –
43 | O=C(OCc1nnc(-c2ccccc2)o1)c1cc(S(=O)(=O)N2CCOCC2)ccc1F | 14.7% (inactive) | -16.6% | – | –
44 | COc1cccc(C2/C(=C(/O)c3ccncc3)C(=O)C(=O)N2CCCN(C)C)c1 (stereo not drawn) | – | 2.93% | 6.51 µM (active) | –
45 | CCc1ccccc1NC(=O)CSc1nnc(Cn2cnc3ccccc32)o1 | -1.44% (inactive) | -13.9% | – | –
46 | Cc1cc(C(=O)CCl)c(C)n1CCc1ccc(F)cc1 | – | -8.52% | – | inactive
47 | COc1ccnc(Oc2cc(Cl)cc(Cl)c2)c1C#N | 10.2% (inactive) | 16.7% | – | –
48 | CCN(CC)C(c1ccc(F)cc1)c1nnnn1CC1CCCO1 (stereo not drawn) | – | 4.03% | 18.4 µM (active) | –
49 | Cc1ccc(N(CC(=O)NC2CCCCC2C)S(=O)(=O)c2c(C)nn(C)c2C)cc1 (stereo not drawn) | – | -1.91% | 25.9 µM (active) | –
